Source: publication PMC4336329 (PLoS ONE, 2015)
Among all 310,000 compounds or so, about 14,000 (4.5%) showed an effect of 50% or more. Effects have a minus sign here. Shown is part of a subset that was picked to be rich in strong results.
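Further: peak tail current of the secondary pulse compared with the same well before compound.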

What follows are molecules tested against human ether-à-go-go-related gene (hERG) potassium channel (human, UniProt Q12809) (assay: primary screen, population patch clamp on CHO cells stably expressing hERG; higher = less effect of the substance).
Sequence of human ether-à-go-go-related gene (hERG) potassium channel (Q12809 whole entry, looked up): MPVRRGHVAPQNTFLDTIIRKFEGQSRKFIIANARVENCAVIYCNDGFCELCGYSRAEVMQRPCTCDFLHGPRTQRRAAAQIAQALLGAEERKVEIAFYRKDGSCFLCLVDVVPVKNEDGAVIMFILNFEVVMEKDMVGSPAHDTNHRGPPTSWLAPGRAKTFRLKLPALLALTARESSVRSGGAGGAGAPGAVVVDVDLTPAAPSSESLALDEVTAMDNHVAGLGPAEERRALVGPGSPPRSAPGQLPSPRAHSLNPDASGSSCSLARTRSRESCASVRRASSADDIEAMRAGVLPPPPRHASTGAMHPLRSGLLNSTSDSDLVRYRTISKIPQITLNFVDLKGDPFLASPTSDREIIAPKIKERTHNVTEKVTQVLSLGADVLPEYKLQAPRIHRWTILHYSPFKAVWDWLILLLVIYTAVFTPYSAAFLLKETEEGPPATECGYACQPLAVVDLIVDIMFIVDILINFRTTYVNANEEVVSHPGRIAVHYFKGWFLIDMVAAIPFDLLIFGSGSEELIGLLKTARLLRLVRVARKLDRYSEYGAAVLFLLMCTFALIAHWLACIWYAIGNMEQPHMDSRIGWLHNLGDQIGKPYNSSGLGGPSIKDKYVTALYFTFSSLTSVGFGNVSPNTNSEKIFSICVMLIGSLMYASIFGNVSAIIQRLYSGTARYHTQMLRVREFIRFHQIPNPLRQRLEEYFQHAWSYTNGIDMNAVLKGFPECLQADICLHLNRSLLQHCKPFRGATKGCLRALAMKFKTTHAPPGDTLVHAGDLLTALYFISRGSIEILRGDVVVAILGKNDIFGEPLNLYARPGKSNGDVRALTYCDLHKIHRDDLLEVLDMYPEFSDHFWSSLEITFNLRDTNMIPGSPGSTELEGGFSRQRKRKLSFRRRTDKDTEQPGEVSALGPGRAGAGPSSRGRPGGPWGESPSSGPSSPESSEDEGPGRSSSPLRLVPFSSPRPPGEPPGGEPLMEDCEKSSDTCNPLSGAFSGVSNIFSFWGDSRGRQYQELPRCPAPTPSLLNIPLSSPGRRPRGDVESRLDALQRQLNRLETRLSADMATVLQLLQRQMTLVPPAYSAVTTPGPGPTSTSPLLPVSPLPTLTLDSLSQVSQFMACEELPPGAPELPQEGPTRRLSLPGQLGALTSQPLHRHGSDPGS
For `CCCn1c(NC(=O)c2cccc(C)c2C)nc2ccccc21`, the “hERG current change (%, negative = inhibition) at 10uM” value was -26.7%. In the case of `O=C(COc1ccc(S(=O)(=O)NC2CCCCC2)cc1)NC1CC1`, the “hERG current change (%, negative = inhibition) at 10uM” value is reported as 3.4%. In the case of `Cc1csc(NC(=O)c2ccc3c(=O)n4c(nc3c2)CCCCC4)n1`, the “hERG current change (%, negative = inhibition) at 10uM” value is reported as -80.3%. In the case of `Cc1ccc(C)c(NC(=O)c2sc(Cl)nc2-c2ccccc2)c1`, the “hERG current change (%, negative = inhibition) at 10uM” value is reported as 13.9%. With `CCCc1c(C(=O)Nc2ccc(F)cc2)cnn1-c1ccccc1` the “hERG current change (%, negative = inhibition) at 10uM” value was 12.5%. With `CCC(=O)Nc1ccccc1C(=O)OCC(=O)c1ccccc1` the “hERG current change (%, negative = inhibition) at 10uM” value was -28.1%. For `c1ccc(CN2CCN(Cc3ccc4ccccc4c3)CC2)cc1`, the “hERG current change (%, negative = inhibition) at 10uM” value was 5.24%. For `CCOc1ccc(S(=O)(=O)N2CCCCC2)cc1NC(=O)Cc1ccsc1`, the “hERG current change (%, negative = inhibition) at 10uM” value was 2.15%. With `Fc1cccc(Cl)c1Cn1nnc(-c2ccc(N3CCOCC3)cc2)n1` the “hERG current change (%, negative = inhibition) at 10uM” value was 8.99%. With `Cn1cc(S(=O)(=O)N2CCCC2)cc1C(=O)N1CCN(c2ccccc2)CC1` the “hERG current change (%, negative = inhibition) at 10uM” value was -35.8%. `O=c1cc(C(F)(F)F)nc(SCc2cccc3ccccc23)[nH]1` was tested, and the “hERG current change (%, negative = inhibition) at 10uM” value was 24%. In the case of `Cc1ccccc1NC(=O)C1CCC(=O)N1` (stereo not drawn), the “hERG current change (%, negative = inhibition) at 10uM” value is reported as -0.504%. With `Cc1n[nH]c(C)c1S(=O)(=O)N1CCCC(C(=O)NCC2COc3ccccc3O2)C1` (stereo not drawn) the “hERG current change (%, negative = inhibition) at 10uM” value was 0.365%. With `Cc1ccc(S(=O)(=O)Nc2ccc3cn[nH]c3c2)c(C)c1` the “hERG current change (%, negative = inhibition) at 10uM” value was -18.1%. `CCc1nc(SCc2ccc(Cl)cc2)n[nH]1` was tested, and the “hERG current change (%, negative = inhibition) at 10uM” value was 12%. For `CCOc1cc(CNCc2ccccc2)ccc1OCc1ccc(Cl)cc1.Cl`, the “hERG current change (%, negative = inhibition) at 10uM” value was -33.1%. For `Cc1cc(C)cc(N(CC(=O)NCC2CCCO2)C(=O)CCC(=O)Nc2nccs2)c1` (stereo not drawn), the “hERG current change (%, negative = inhibition) at 10uM” value was 12.8%. `O=C(Nc1ccc(Cl)c(Cl)c1)Nc1cc(S(=O)(=O)N2CCOCC2)ccc1N1CCCC1` was tested, and the “hERG current change (%, negative = inhibition) at 10uM” value was -16.6%. For `O=C(c1oc(=O)c2ccccc2c1-c1ccccc1)N1CCN(C2CCCCC2)CC1`, the “hERG current change (%, negative = inhibition) at 10uM” value was -61.6%. With `Cc1ccc(NC(=O)CCc2nnc3ccc(NCc4ccco4)nn23)cc1F` the “hERG current change (%, negative = inhibition) at 10uM” value was -70.9%. For `c1ccc(CN2CCC(Nc3ncnc4sccc34)CC2)cc1`, the “hERG current change (%, negative = inhibition) at 10uM” value was -66.9%. In the case of `COc1ccc(CN2C3CCC2CC(NC(=O)c2cccc(F)c2)C3)cc1` (stereo not drawn), the “hERG current change (%, negative = inhibition) at 10uM” value is reported as -75.2%. For `CCN(CC)CCCN(C(=O)c1ccco1)c1nc(-c2ccc(C)cc2)cs1.Cl`, the “hERG current change (%, negative = inhibition) at 10uM” value was -84.1%. With `Cc1cccc(C(=O)O/N=C2\CCS(=O)(=O)c3sccc32)c1` the “hERG current change (%, negative = inhibition) at 10uM” value was 1.16%. With `COc1cc(NC(=O)CSc2nnc3n2C(C)(C)Cc2ccccc2-3)cc(OC)c1` the “hERG current change (%, negative = inhibition) at 10uM” value was 10%. For `O=C(Cc1ccc(Cl)cc1)NCCN1CCN(C(=O)Cc2ccc(Cl)cc2)CC1`, the “hERG current change (%, negative = inhibition) at 10uM” value was -53.4%. With `CCN(CC)CCn1c(NCc2cccc(OC)c2OC)nc2ccccc21` the “hERG current change (%, negative = inhibition) at 10uM” value was -47%. `O=C(c1ccc(Cl)cc1)N1CCC(C(=O)N2CCN(c3ncccn3)CC2)CC1` was tested, and the “hERG current change (%, negative = inhibition) at 10uM” value was -56.6%. For `CCOC(=O)C1(CCCc2ccccc2)CCN(S(=O)(=O)N(C)C)CC1`, the “hERG current change (%, negative = inhibition) at 10uM” value was -4.73%. For `Cn1cccc1C(=O)N/N=C/c1c(Cl)cccc1Cl`, the “hERG current change (%, negative = inhibition) at 10uM” value was 3.26%. `Cc1ccc(/C=N/NC(=O)CSc2nc3ccccc3n2C)s1` was tested, and the “hERG current change (%, negative = inhibition) at 10uM” value was -17.4%. For `COCc1cc(CN2CCCC(C(=O)Nc3cccc(-n4cnnn4)c3)C2)ccc1OC` (stereo not drawn), the “hERG current change (%, negative = inhibition) at 10uM” value was -6.58%. For `CC(C)OC(=O)NCCOC(=O)Nc1ccccc1Cl`, the “hERG current change (%, negative = inhibition) at 10uM” value was 21.6%. `CCC(C(=O)OCc1csc(CC(=O)Nc2ccccc2C)n1)c1ccccc1` (stereo not drawn) was tested, and the “hERG current change (%, negative = inhibition) at 10uM” value was -6.51%. With `Cc1ccc(NC(=O)C(c2ccccc2)N2CCN(CC(=O)NC3CC3)CC2)cc1` (stereo not drawn) the “hERG current change (%, negative = inhibition) at 10uM” value was -18.1%. `CCOc1ccc2nc(NC(=O)CN3CCC(n4nnc5cc(F)ccc54)CC3)sc2c1` was tested, and the “hERG current change (%, negative = inhibition) at 10uM” value was -40.1%. With `COc1ccc(C(=O)C[n+]2ccccc2C)cc1.[Br-]` the “hERG current change (%, negative = inhibition) at 10uM” value was 13.3%. With `COc1cc2[nH]c(=O)n(CCC(=O)NCCCN3CCN(c4ccccc4F)CC3)c(=O)c2cc1OC` the “hERG current change (%, negative = inhibition) at 10uM” value was -35.4%. In the case of `C=CCSC1=C(C#N)C(c2ccccc2OC)CC(=O)N1` (stereo not drawn), the “hERG current change (%, negative = inhibition) at 10uM” value is reported as -2.19%. `CSc1cccc(NC(=O)CN(C)S(=O)(=O)c2ccc(C)cc2)c1` was tested, and the “hERG current change (%, negative = inhibition) at 10uM” value was -32.8%. `CN1CCC(OC(=O)c2ccc(Br)cc2)CC1.Cl` was tested, and the “hERG current change (%, negative = inhibition) at 10uM” value was -41.9%. For `CCn1c(CCNC(=O)c2ccc(OC)cc2)nnc1SCc1ccc(Cl)c(Cl)c1`, the “hERG current change (%, negative = inhibition) at 10uM” value was -61.8%. With `Nc1ccc2nc(-c3ccccc3)sc2c1` the “hERG current change (%, negative = inhibition) at 10uM” value was 23.4%. `CCn1c(SCc2nc(-c3ccccc3)no2)nnc1-c1cccs1` was tested, and the “hERG current change (%, negative = inhibition) at 10uM” value was -61.2%. `Cc1csc(NC(=O)CS(=O)(=O)c2ccccc2)n1` was tested, and the “hERG current change (%, negative = inhibition) at 10uM” value was -18.1%. For `Cc1ccccc1-c1nc(CS(=O)CC(=O)NCCN2CCN(Cc3ccccc3)CC2)c(C)o1` (stereo not drawn), the “hERG current change (%, negative = inhibition) at 10uM” value was -58.7%. `CC(C)c1ccccc1OCC(=O)N1CCCCCCC1` was tested, and the “hERG current change (%, negative = inhibition) at 10uM” value was 13%. In the case of `COc1ccc(NS(=O)(=O)c2cccc(C(=O)NCC(c3ccco3)N3CCCC3)c2)cc1` (stereo not drawn), the “hERG current change (%, negative = inhibition) at 10uM” value is reported as -36.8%.
